From PubChem BioAssay AID720550 (National Center for Advancing Translational Sciences (NCATS), 2013)
Results filed as inconclusive are left out. Calls of active or inactive are those of the source. Calls come from the whole dose curve; as a rule, active = well fitted curve in the direction sought with a large enough effect; inconclusive = small, poorly fitted or top-dose-only effect, or another doubt; inactive = no such curve, though single readings can be large or run the other way.

assay: qHTS for Inhibitors of Bloom's syndrome helicase (BLM): Thiazole Orange DNA Binding Counterscreen for SAR.; settings: fluorescence; Potency: Thiazole orange DNA displacement; series mostly up to 57.1 µM; activity change, negative = displacement: at the top concentration
How it was run: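 Counterscreen for nonspecific DNA binding: thiazole orange (100 nM) pre-bound to 50 nM unlabeled DNA, test compound added, 15 min room-temperature incubation, then ex 480/em 530 nm fluorescence measured; lack of displacement preferred.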

Row | Compound | activity change, negative = displacement | Potency
1 | O=C(Nc1ccc2sccc2c1)Nc1nnc(-c2ccncc2)s1 | 5.03% (inactive) | –
2 | CC(C)(C)c1cccc(NC(=O)Nc2nnc(-c3ccncc3)s2)c1 | -29.7% (inactive) | –
3 | Cc1cc(NC(=O)Nc2nnc(C3CCCCC3)s2)ccc1Cl | 100% (inactive) | –
4 | O=C(Cc1nnc(-c2ccncc2)s1)Nc1ccc(F)c(C(F)(F)F)c1 | 52.1% (inactive) | –
5 | O=C(Nc1ccc(F)c(C(F)(F)F)c1)Nc1nnc(-c2ccncc2)s1 | – | inactive
6 | O=S(=O)(Cc1ccc(Cl)c(Cl)c1)Nc1nnc(-c2ccncc2)s1 | 7.75% (inactive) | –
7 | N#Cc1cc(NC(=O)Nc2nnc(-c3ccncc3)s2)ccc1F | -16.5% (inactive) | –
8 | O=C(Nc1ccc(Cl)c(C(F)(F)F)c1)Nc1nnc(-c2cccnc2)s1 | 83.1% (inactive) | –
9 | O=C(Nc1ccc(F)c(F)c1)Nc1nnc(-c2ccncc2)s1 | 3.39% (inactive) | –
10 | O=C(Nc1ccc(N2CCOCC2)c(F)c1)Nc1nnc(-c2ccncc2)s1 | -24.6% (inactive) | –
11 | O=C(Nc1ccc(Cl)c([N+](=O)[O-])c1)Nc1nnc(-c2ccncc2)s1 | – | 513 nM (active)
12 | O=C(Nc1ccc(Cl)c(Cl)c1)Nc1nnc(C2CCCCC2)s1 | 46.9% (inactive) | –
13 | O=C(NCc1ccccc1)Nc1nnc(-c2ccncc2)s1 | -0.576% (inactive) | –
14 | O=C(Nc1ccc2ccccc2c1)Nc1nnc(-c2ccc(Cl)cc2)s1 | -23.2% (inactive) | –
15 | O=C(Nc1ccc2ccccc2c1)Nc1nnc(-c2ccncc2)s1 | -2.58% (inactive) | –
16 | Cc1cc(C)c(-c2nnc(NC(=O)Nc3ccc4ccccc4c3)s2)c(C)c1 | 10.1% (inactive) | –
17 | CN1CCN(c2nnc(NC(=O)Nc3ccc(Cl)c(Cl)c3)s2)CC1 | 24.5% (inactive) | –
18 | O=C(Nc1ccc(-n2cncn2)c(F)c1)Nc1nnc(-c2ccncc2)s1 | -0.894% (inactive) | –
